Measured values published in PubChem BioAssay AID624330 (Southern Research Specialized Biocontainment Screening …, 2012).
In all, about 340,000 compounds went through this assay and about 2,100 (0.62%) were called active. Not all results are given here. Entries with a potency or affinity are not part of this list. A number with no mark means an inactive call.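 The calls were made as follows: active = first-screen hits whose inhibition reached a set limit at any dose in the follow-up dose series; inconclusive = inhibition above the set first-screen limit but never retested; inactive = the rest.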

Each compound was assayed against Rac GTPase-activating protein 1 (Homo sapiens) (UniProt Q9H0H5) (assay: MgcRacGAP GTPase-activating activity inhibitors, confirmation, biochemical, ADP Hunter fluorescence, primary and confirmatory (AID 624330;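 also: fluorescence reports GDP produced by GAP-driven GTP hydrolysis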)). Details: MgcRacGAP-stimulated Rac1 GTP hydrolysis, at 30 µM, stronger effect = higher value, GST-tagged Rac1 F28L mutant substrate.
Rac GTPase-activating protein 1 (Homo sapiens), sequence (Q9H0H5 whole entry, looked up): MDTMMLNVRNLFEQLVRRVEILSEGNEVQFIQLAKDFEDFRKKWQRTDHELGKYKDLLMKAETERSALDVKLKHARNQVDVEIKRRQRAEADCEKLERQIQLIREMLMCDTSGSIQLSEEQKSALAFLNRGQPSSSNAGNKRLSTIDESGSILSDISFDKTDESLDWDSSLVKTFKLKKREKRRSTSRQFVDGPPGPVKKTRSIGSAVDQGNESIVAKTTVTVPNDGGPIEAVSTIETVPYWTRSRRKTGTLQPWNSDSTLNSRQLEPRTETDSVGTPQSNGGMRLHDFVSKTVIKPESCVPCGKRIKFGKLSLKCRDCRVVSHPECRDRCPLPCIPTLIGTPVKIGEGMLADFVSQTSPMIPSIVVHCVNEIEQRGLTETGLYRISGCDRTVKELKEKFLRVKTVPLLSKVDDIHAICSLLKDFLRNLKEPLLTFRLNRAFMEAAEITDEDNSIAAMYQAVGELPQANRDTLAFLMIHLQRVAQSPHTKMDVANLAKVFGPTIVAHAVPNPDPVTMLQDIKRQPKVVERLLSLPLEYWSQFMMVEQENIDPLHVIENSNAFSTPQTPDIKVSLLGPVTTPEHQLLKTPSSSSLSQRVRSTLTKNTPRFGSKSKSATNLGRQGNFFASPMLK

Row | SMILES | inhibition [%]
1 | CCc1ccc(NC(=O)C2CCN(S(=O)(=O)c3ccc4c(c3)NC(=O)CO4)CC2)cc1 | -14
2 | CC(C)n1c2ccccc2c2cc([N+](=O)[O-])ccc21 | 10.7
3 | COc1cc(/C=C(/C(=O)O)c2ccc(-c3ccccc3)cc2)cc(OC)c1OC | 7.82
4 | Cn1c(-c2ccccc2)cc(=O)c2ccccc21 | 12.4
5 | COc1cc(/C=C2\C(=O)ON=C2c2ccccc2)cc(OC)c1OC | 15
6 | O=C1/C(=C/c2ccc([N+](=O)[O-])cc2)C=C(c2ccccc2)N1c1ccccc1 | 15.2
7 | Cn1c(=O)cc(-c2ccccc2)c2ccccc21 | 5.87
8 | CC(=O)Nc1ccc(NC(=O)CSc2nnc(-c3cccs3)n2C)cc1 | 5.9
9 | O=C(/C=C/c1cccc([N+](=O)[O-])c1)NCc1ccccc1 | 2.96
10 | CCCCOc1cccc(/C=C(\C#N)C(=O)NC2CC2)c1 | 4.72
11 | CC(C)(C)OC(=O)C[C@@H]1C/C=C\C[C@@H](CC(=O)N[C@H](CO)Cc2ccccc2)C(=O)N2CCC[C@@H]2COC1=O | 4.93
12 | CN(CCO)c1ncnc2c1sc1nc(N3CCOCC3)c3c(c12)CCC3 | 13.9
13 | O=C(CCl)N(c1ccccc1)c1ccccc1 | 5.65
14 | Cc1cc(C(=O)NNC(=O)C2CCCC2)c(C)o1 | 4.19
15 | Cc1cnc(NC(=O)c2cccs2)s1 | 0.1
16 | NC(=O)C[C@H](N)c1cn([C@@H](CC(N)=O)C(=O)N2CCNCC2)nn1 | -0.03
17 | CN(CC1CCCN(CCc2ccc(Cl)cc2)C1)C(=O)C(=O)c1ccco1 (centres undefined) | 6.85
18 | Cc1ccn2cc(C(=O)N3CCN(c4cnn(-c5ccccc5)c(=O)c4Cl)CC3)nc2c1 | 2.32
19 | O=C(NCc1ccccc1)NS(=O)(=O)c1ccccc1Cl | 2.6
20 | CCCCCCCCCCCCCCCC[N+](C)(C)CC | 18.7
21 | CCCCCCCCCCCCCCCC[N+](C)(C)CCl | 15.1
22 | COc1ccc(CNC(=O)C(C)N(Cc2ccco2)C(=O)c2snc(C(N)=O)c2N)cc1 (centres undefined) | -8.32

Row | SMILES | inhibition [%]
23 | C=CCNCC(=O)N1N=C(c2ccc3ccccc3c2)CC1c1ccc(OC)cc1 (centres undefined) | 6.55
24 | COc1ccc(C2CC(c3ccc4ccccc4c3)=NN2C(=O)CSc2ncccn2)cc1 (centres undefined) | 7.23
25 | CN(C)CC1CCC/C(=C\c2ccc(OC(=O)c3ccc(Cl)cc3)cc2)C1=O (centres undefined) | 2.37
26 | COc1ccc(CCNC(=O)CCOc2ccc(C(C)(C)C)cc2)cc1OC | 3.35
27 | Cc1ccc(-c2nnc(NC(=O)c3ccco3)s2)cc1 | 6.39
28 | CC(=O)Nc1nnc(C)s1 | 9.89
29 | Cc1nnc(NC(=O)c2ccco2)s1 | 4.57
30 | CC(=O)Nc1nnc(S(N)(=O)=O)s1 | 1.42
31 | CC(C)c1ccc(CNC(=O)C(=O)NCC2CCCO2)cc1 (centres undefined) | 14.8
32 | Cc1cc(NS(=O)(=O)c2ccc(NC(=O)COc3ccccc3[N+](=O)[O-])cc2)no1 | 7.5
33 | CC1c2ccccc2SC(CCCN(C)C)c2ccccc21 (centres undefined) | 5.84
34 | CN(C)CCC1Sc2ccccc2Oc2ccccc21 (centres undefined) | 17.5
35 | Cc1onc(-c2c(F)cccc2Cl)c1C(=O)NCc1cccs1 | 5.78
36 | COc1ccc(S(=O)(=O)N(C)CC(=O)NCCC2=CCCCC2)cc1 | 4.26
37 | O=c1[nH]c(/C=C\c2cccc(O)c2)nc(O)c1[N+](=O)[O-] | 13.1
38 | O=[N+]([O-])c1ccc2oc(/C=C/c3ccc(O)cc3)nc2c1 | 13.2
39 | NS(=O)(=O)c1ccc(NC(=S)NNC(=O)c2ccc(Br)o2)cc1 | 4.44
40 | COc1ccc(Cl)cc1NC(=O)CN(C)CC(=O)Nc1ccc(Br)cc1 | 3.57
41 | O=C(NN1C(=O)/C(=C\c2cccnc2)SC1=S)c1ccco1 | 13.7
42 | CCOc1ccc(NC(=O)CSc2nnc(C3CC3)n2C)cc1S(=O)(=O)N1CCCCC1 | 8.28
43 | COc1ccc(OC)c(CN2CCN(C(=O)c3ccc(F)cc3)CC2)c1 | 25
44 | COc1ccccc1N1CCN(C(=O)c2ccncc2)CC1 | -0.56

Row | SMILES | inhibition [%]
45 | COc1ccc(Br)cc1CN1CCN(C(=O)c2ccc(OC)c(OC)c2)CC1 | 21
46 | COc1ccccc1C(=O)N1CCN(C(=O)c2ccncc2)CC1 | 1.76
47 | CCCCOc1ccc(/C=C/C(=O)N(CC)CC(=O)Nc2ccc3c(c2)OCCO3)cc1OC | 11.7
48 | C/C(Cn1nc([N+](=O)[O-])cc1C)=N\NC(=O)COc1ccc(Cl)cc1Cl | 6.26
49 | Cc1ccccc1NC(=O)c1c(C)nn(-c2ccccc2)c1Cl | 8.16
50 | O=C(CSc1ncccn1)NCC1CCCO1 (centres undefined) | 4.06
51 | COc1cc(/C=N\Nc2nc3ccccc3[nH]2)cc(OC)c1OC | 29
52 | COc1cc(/C=N/Nc2nc3ccccc3[nH]c2=O)ccc1O | 15.8
53 | COc1ccc(O)c(/C=N/Nc2nc3ccccc3[nH]2)c1 | 1.94
54 | COc1cc(OC)c(OC)cc1/C=N/Nc1nc2ccccc2[nH]1 | 12.8
55 | COc1ccc(NC(=O)c2c(C)nn(Cc3ccccc3)c2Cl)cc1S(=O)(=O)N1CCOCC1 | 2.08
56 | Cc1ccc(S(=O)(=O)N2CCC(C(=O)OC(C)C(=O)N3CCOCC3)CC2)cc1 (centres undefined) | 4.25
57 | CCc1ccc(NC(=O)c2n[nH]c(=O)c3ccccc23)cc1 | 2.23
58 | COc1ccc(N2CCN(C(=O)CCN3C(=O)C4C5C=CC(C5)C4C3=O)CC2)cc1 (centres undefined) | 10.9
59 | CCn1cc(CNC(=O)C2CCC(=O)N(CCc3cccc(F)c3)C2)cn1 (centres undefined) | 4.69
60 | CCCNC(=O)COC(=O)C1CCN(S(=O)(=O)c2ccc3c(c2)OCCO3)CC1 | 2.29
61 | COc1ccccc1CC(=O)NCC1CCCO1 (centres undefined) | 14.3
62 | O=C(CCCC(=O)NCC1CCCO1)NCC1CCCO1 (centres undefined) | 7.04
63 | O=C(CSCSCC(=O)NCC1CCCO1)NCC1CCCO1 (centres undefined) | 9.35
64 | O=C(CN1CCN(c2ccc(F)cc2)CC1)NCC1CCCO1 (centres undefined) | 12.3
